Assay outcomes: PubChem, Paczesny and Yang Labs, IUPUI and University of Michigan
Shown is part of a subset that was picked to be rich in hits.
ST2 IL33 inh – inhibitors of human ST2 (IL1RL1) binding to IL-33, primary screen, biochemical, AlphaLISA; Interleukin-1 receptor-like 1 (Homo sapiens), Q01638; AlphaLISA ST2-Fc/biotin-IL-33 interaction, 1 h; inhibition, % for hits at 17 µM; actives 2.3% (n = 78,000); AID 1259354, 2018; in the data active means inhibition above about 30%
Target sequence (Q01638 whole entry, looked up): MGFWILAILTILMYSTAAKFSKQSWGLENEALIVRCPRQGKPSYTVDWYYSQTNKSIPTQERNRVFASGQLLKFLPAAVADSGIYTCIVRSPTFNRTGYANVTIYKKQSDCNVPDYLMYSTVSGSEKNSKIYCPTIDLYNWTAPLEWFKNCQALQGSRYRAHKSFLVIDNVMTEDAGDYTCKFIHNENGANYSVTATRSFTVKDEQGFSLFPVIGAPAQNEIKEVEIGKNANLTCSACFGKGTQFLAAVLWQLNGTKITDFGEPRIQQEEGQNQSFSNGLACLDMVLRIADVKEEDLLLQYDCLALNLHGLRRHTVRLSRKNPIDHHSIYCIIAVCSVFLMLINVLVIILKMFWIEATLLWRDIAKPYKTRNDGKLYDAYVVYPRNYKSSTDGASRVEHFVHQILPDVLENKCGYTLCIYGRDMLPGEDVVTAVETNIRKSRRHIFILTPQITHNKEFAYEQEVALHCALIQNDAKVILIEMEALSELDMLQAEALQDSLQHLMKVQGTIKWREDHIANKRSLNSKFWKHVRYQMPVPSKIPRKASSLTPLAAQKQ
The depositor's hits bear a star; i = inactive; ! = a repeat was not active.

SMILES | ST2 IL33 inh
O=c1c2cnn(-c3ccccc3)c2ncn1Cc1cccnc1 | i
CC(NCCC(=O)Nc1ccc(C(N)=O)cc1)C1=CCCCC1 (stereo not given) | i
COc1ccc(CN[C@H]2C[C@H]3C(=O)NC[C@@H](CCC(=O)N4CCN(c5ccccn5)CC4)N3C2)cc1 | i
Cc1cccc(OCC(=O)Nc2sc3c(c2C#N)CCC3)c1C | i
Cc1ccc(C2(O)CCN(c3nc4ccccc4s3)CC2)nc1 | i
Cc1cc(NC(=O)c2cc(-c3ccc(Cl)c(Cl)c3)on2)no1 | i
COc1cccc([C@@H](C)NC(=O)CSc2n[nH]c(C)n2)c1 | i
CC(=O)Nc1ccc(OCc2ccccc2)cc1 | i
CC1=NN(c2ccccc2)C(=O)/C1=C/c1ccc(O)c(Br)c1 | i
Cc1nc(SCC(=O)NC(C)(C)C)c(C#N)c(C)c1C | i
Cc1c(C)n(CC(O)CNc2ccc(Br)cc2)c2ccccc12 (stereo not given) | 31.0%*
C=CCN1C(=Nc2cccnc2)SCC1(O)c1ccc(C)cc1 (stereo not given) | 59.0%*
COc1ccc(/C=C2\SC(=O)N(CC(=O)N3CCCCC3)C2=O)cc1OC | i
O=C(c1cc(C(F)(F)F)[nH]n1)N1CC[C@H](CO)[C@H](O)C1 | i
Cc1nc2ccccc2c2c1C(=O)N(c1cccc(Cl)c1)C2=O | i
CCCCOc1ccc(/C=c2\sc3nc(=O)c(C)nn3c2=O)cc1OC | i
Cc1ccc(N2C(=O)S/C(=C\c3ccc(O)cc3)C2=O)cc1 | i
Cn1cc(C(=O)NCC2COc3ccccc3O2)c2c3ccccc3n(C)c2c1=O (stereo not given) | i
Cc1ncc2c(c1CNS(=O)(=O)c1ccsc1)CCN(C(=O)c1cccc(N(C)C)c1)C2 | i
O[C@@H]1C[C@@H](c2nc(-c3ccc(OC(F)(F)F)cc3)no2)N(Cc2ccccc2)C1 | i
CC(=O)C1=C(C)OC(N)=C(C#N)C1c1cccc(Cl)c1 (stereo not given) | i
CC1CCC(N2CCN(c3ccccc3)CC2)C1 (stereo not given) | i
CC(=O)N(C1=C(NC2CCCCC2)C(=O)c2ccccc2C1=O)c1ccc(F)c(F)c1 | 45.0%*
CN(C)c1ncccc1CNC(=O)Cc1ccc(O)c(F)c1 | i
COc1ccc(C2CC(c3ccccc3)=NN2C(=O)c2cc(OC)c(OC)c(OC)c2)cc1 (stereo not given) | i
SMILES | ST2 IL33 inh
O=[N+]([O-])c1ccc(N2CCN(S(=O)(=O)c3ccc(Cl)c(Cl)c3)CC2)cc1NC1CC1 | 30.0%*
O=c1oc(/C=C/c2ccco2)nc2sc3c(c12)CCCCC3 | 36.0%*
Cc1nc2ccccc2n1C(=O)c1ccccc1[N+](=O)[O-] | i
COC(=NS(=O)(=O)c1ccc(Cl)cc1)c1ccccc1 | i
CC(C)(C)c1ccc(-c2cc(C[C@H]3CNCC[C@H]3CC(=O)NCc3ccccc3)no2)cc1 | i
Cc1cc(C)c(NC(=O)COc2ccc(C)c(C)c2)c(C)c1 | i
COc1ccc(-c2cn3ccccc3n2)cc1F | i
Cc1ccc(C(=O)c2ccccc2C(=O)O)c(C)c1 | i
NS(=O)(=O)c1ccc(F)cc1 | i
N#Cc1cccnc1Sc1ccc(Br)cc1 | i
CC(=O)Nc1ccc(/C=C/c2ccccc2)cn1 | i
O=C(CN1C(=O)/C(=C/c2ccccc2F)Sc2ccccc21)NCc1ccco1 | i
N/C(Cc1ccc(Cl)c(Cl)c1)=N/OC(=O)c1ccc2c(c1)OCO2 | i
FC(F)(F)C1CN(c2ccc(-c3ccccc3)nn2)CCO1 (stereo not given) | 96.0%*
O=C(NCCN1CCOCC1)c1cc(=O)[nH]c2ccc(S(=O)(=O)N3CCCCC3)cc12 | i
Cc1nc(CN2CCOc3c(O)cc(-c4ccccc4C)cc3C2)co1 | i
COc1ccc(CNC(=O)C[C@@H]2CCNC[C@@H]2Cc2cc(-c3ccc(C(C)(C)C)cc3)on2)cc1 | 47.0%*
Cn1ccnc1SCCNS(=O)(=O)NCc1ccccc1 | 31.0%*
Cc1cc(Sc2ncnc(N)c2[N+](=O)[O-])nc(C)n1 | i
COc1cc(/C=C2\C(=O)N(c3ccccc3)N=C2C)ccc1OCc1ccc(F)cc1 | i
COc1ccc(NC(=O)N[C@H]2[C@H](O)[C@@H](N3CCC(Cc4ccccc4)CC3)[C@@H]3OC[C@H]2O3)cc1 | i
COc1cc2c(cc1OC)C(C(=O)Nc1cccc(C)n1)C(c1cccs1)N(C)C2=O (stereo not given) | i
Cc1ccc(CNS(=O)(=O)NCc2ccccc2)c(F)c1F | i
CC1CC(C)CN(CC(O)Cn2c3ccccc3c3ccccc32)C1 (stereo not given) | i
N#Cc1nc(COc2ccc(Br)cc2)oc1N1CCN(Cc2ccccc2)CC1 | 56.0%*
SMILES | ST2 IL33 inh
CN(CCc1ccccn1)[C@H]1[C@@H]2OC[C@@H](O2)[C@@H](NC(=O)Nc2ccccc2)[C@@H]1O | i
COc1ccc2oc(=O)c(C(=O)Nc3ccc(Cl)cc3Cl)cc2c1 | i
Oc1ccc(-c2[nH]ncc2Oc2ccccc2)c(O)c1O | 51.0%*
O=C(Nc1nccs1)c1ccc2snnc2c1 | i
O=C(Nc1ccc(Cl)cc1)c1nn2c(c1Cl)NC(c1ccco1)CC2C(F)(F)F (stereo not given) | i
CC(=O)c1ccc(NC(=O)C(Cc2ccccc2)N2C(=O)c3ccccc3C2=O)cc1 (stereo not given) | i
O=C1C(Nc2ccccc2)=CC(=NS(=O)(=O)c2cccs2)c2ccccc21 | 86.0%*
COc1ccccc1CN1CCCCCC1 | i
COc1ccc2cc3cc(C(=O)N4CCCC(C)C4)oc3nc2c1 (stereo not given) | i
CCN1Cc2nc(OC)c(CNC(=O)c3cc(C(C)C)no3)cc2C1=O | i
CCC1(c2ccccc2)C(=O)NCNC1=O | i
COc1ccc(C(=O)NCC2Cc3cc(-c4ccccc4C(C)=O)ccc3O2)c(OC)c1OC (stereo not given) | i
N#CC1C(=O)NC(=O)C([n+]2ccccc2)C1c1ccc(F)cc1 (stereo not given) | i
COc1ccc(N2C(=O)C(O)=CC2(OC)c2ccccc2)cc1 (stereo not given) | 45.0%*
Cc1ccn2c(Nc3ccc4c(c3)OCO4)c(-c3ccccn3)nc2c1 | 31.0%*
COC(=O)C1=C(C)NC(=O)CC1c1cc(OC)c(OC)c(OC)c1Br (stereo not given) | i
COc1ccc2cc3cc(C(=O)Nc4cccnc4)oc3nc2c1 | i
[N-]=C=C1C(=O)N(CCc2ccccc2)C(=O)C([n+]2ccccc2)C1c1ccc([N+](=O)[O-])cc1 (stereo not given) | 42.0%*
COc1ccc(-c2cc(C(=O)N3CCOCC3)c3ccccc3n2)c(OC)c1 | i
O=C(c1cccc2ccccc12)N1CCN=C1SCc1cccnc1 | i
Nc1ccc(-c2nc3ccc(-c4nc5ccc(N)cc5[nH]4)cc3[nH]2)cc1 | 35.0%*!
COC(=O)c1sccc1NC(=O)c1ccc2c(Cl)c3c(nc2c1)CCCC3 | i
O=C(NCc1cccnc1)c1ccc(NC2=NC3CS(=O)(=O)CC3S2)cc1 (stereo not given) | i
CCOc1ccc2c(c1)C(=O)c1cc(OCC)ccc1-2 | 46.0%*
COc1cc(CN2CCN(c3ccccc3OC)CC2)c([N+](=O)[O-])cc1OC | i
CCn1c(=O)n(-c2ccc(C)c(C)c2)c2nc(-c3ccccc3OC)nc(C(N)=O)c21 | i
O=C(Nc1nccs1)c1ccc([N+](=O)[O-])cc1 | i
C=CCOC(=O)C1=C(C)OC(N)=C(C#N)C1c1ccc(OC)c(OC)c1 (stereo not given) | i
CSCCNC(=O)CC1C(=O)NCCN1CC1CCCCC1 (stereo not given) | i
